RecA splice inh: Mtb RecA intein splicing inhibitors, primary screen, biochemical, fluorescence, HTS; cell-free RecA intein splicing; actives 0.75% (n = 290,000); Protein RecA (Mycobacterium tuberculosis (strain ATCC 25618 / H37Rv)), P9WHJ3; inhibition, % (test concentration not listed); AID 2221, 2009; in the data active = inhibition above about 30%;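 also: 0% = vehicle wells and 100% = reference inhibitor control wells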
Target sequence (P9WHJ3 whole entry, looked up, canonical isoform): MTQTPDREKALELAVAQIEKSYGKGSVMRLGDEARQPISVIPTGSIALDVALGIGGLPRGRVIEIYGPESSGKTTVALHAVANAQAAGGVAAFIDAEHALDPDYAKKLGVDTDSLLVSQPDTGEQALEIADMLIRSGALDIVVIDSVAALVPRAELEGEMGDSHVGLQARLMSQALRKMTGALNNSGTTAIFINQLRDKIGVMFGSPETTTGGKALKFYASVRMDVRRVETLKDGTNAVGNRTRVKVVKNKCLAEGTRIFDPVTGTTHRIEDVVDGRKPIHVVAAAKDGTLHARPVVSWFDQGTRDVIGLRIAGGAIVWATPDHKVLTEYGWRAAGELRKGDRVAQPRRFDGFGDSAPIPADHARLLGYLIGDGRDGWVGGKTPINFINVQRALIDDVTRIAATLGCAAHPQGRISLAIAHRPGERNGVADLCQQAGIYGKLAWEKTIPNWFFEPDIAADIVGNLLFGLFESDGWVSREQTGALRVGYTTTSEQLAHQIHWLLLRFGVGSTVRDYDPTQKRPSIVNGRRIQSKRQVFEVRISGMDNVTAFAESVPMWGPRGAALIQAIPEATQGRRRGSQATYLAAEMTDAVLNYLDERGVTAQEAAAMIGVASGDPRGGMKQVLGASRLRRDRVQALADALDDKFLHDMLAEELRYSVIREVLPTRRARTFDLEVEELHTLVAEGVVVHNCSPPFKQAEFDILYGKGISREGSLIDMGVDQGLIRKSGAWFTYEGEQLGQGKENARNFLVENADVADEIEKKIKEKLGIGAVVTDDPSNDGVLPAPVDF
GDH-TPI counter-1: GDH-TPI coupling enzyme inhibitors, primary screen, artefact control for M. tuberculosis FBA inhibitor project, biochemical, absorbance, full deck; actives 1.2% (n = 360,000); AID 588335, 2011; inhibition, % at 4.8 µM; GDH-TPI coupled enzyme counterscreen, NADH absorbance; in the data active = inhibition above about 30%;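 also: 0% = DMSO wells and 100% = wells lacking the enzyme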
CCHF vOTU inh: CCHFV vOTU protease inhibitors, primary screen, biochemical, Pep-AMC substrate, fluorescence; Crimean-Congo hemorrhagic fever virus L polyprotein viral ovarian tumor (vOTU) protease …; inhibition, % at 11.5 µM; actives 0.55% (n = 370,000); in the data active = inhibition above about 30%; also: 0% = vehicle wells with enzyme and 100% = no enzyme wells
Mtb betalactam: beta-lactam sensitization of Mtb H37Rv, H37Rv; actives 0.27% (n = 330,000); M. tuberculosis H37Rv growth with meropenem, percent inhibition; inhibition, % at 25 µM; call rule not given here;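 also: growth measured after seven days incubation then overnight dye step; 0% = bacteria only wells and 100% = bacteria with antibiotic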
FBA Mtb inh: Mtb FBA enzyme inhibitors, primary screen, biochemical, fluorescence, strain H37Rv | Fructose-bisphosphate aldolase (Mycobacterium tuberculosis (strain ATCC 25618 / H37Rv)), … | purified M. tuberculosis FBA, fluorescence read-out | actives 2.3% (n = 360,000) | AID 588726, 2011 | inhibition, % at 1 µM;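 also: 0% = vehicle and 100% = reference inhibitor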
Mtb FBA confirm: M. tuberculosis aldolase blockers, biochemical, fluorescence, strain H37Rv, confirmation; shares compounds with FBA Mtb inh; purified M. tuberculosis FBA, fluorescence read-out; inhibition, % at 1 µM; actives 78% (n = 5,600);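 also: 0% = vehicle wells and 100% = reference inhibitor wells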
GDH-TPI counter-2: GDH-TPI coupling enzyme inhibitors, artefact control for M. tuberculosis FBA inhibitor project, biochemical, fluorescence, high throughput. shares compounds with FBA Mtb inh. GDH-TPI coupled enzyme counterscreen. actives 81% (n = 5,600). inhibition, % at 1 µM. AID 652141, 2013; in the data active = inhibition above about 10%
GDH-TPI dose: GDH-TPI coupling enzyme inhibitors, dose response, artefact control for M. tuberculosis FBA inhibitor project, biochemical, fluorescence, IC50; shares compounds with FBA Mtb inh; GDH-TPI coupled enzyme assay, artifact counterscreen; IC50, µM; actives 79% (n = 170); AID 652145, 2013; call rule not given here
* hit, by the source's call; nt = not tested or not shown; + = active, no number. An excerpt weighted towards active compounds, which were near 4.2% of everything screened. Rule as the data show it, unless noted: active = inhibition above about 27%; inactive = the rest.

SMILES | RecA splice inh | GDH-TPI counter-1 | CCHF vOTU inh | Mtb betalactam | FBA Mtb inh | Mtb FBA confirm | GDH-TPI counter-2 | others
CC(C)C(=O)NCCCc1ccccc1 | -2.5 | -5.3 | 9.9 | -2.2 | 3.0 | nt | nt
CCOC(=O)N(C)[C@H]1C[C@H]2c3[nH]c4cccc(-c5cccc(F)c5)c4c3CCN2C(=O)[C@H]1[C@H](C)O | nt | nt | -30.3 | nt | nt | nt | nt
Cc1ccc(/C=N/NC(=O)c2ccccc2OCc2ccc(F)cc2)o1 | -0.5 | 24.2 | 17.9 | 3.5 | 93.8* | 54.1* | 47.0*
COc1ccc(C2=NN(C(=S)Nc3ccccc3)C(c3ccccc3)C2)cc1 (stereo not given) | 1.4 | 12.1 | -8.8 | 12.1 | -0.3 | nt | nt
Cc1ccc2nc(-c3ccccc3)cn2c1 | 1.6 | -5.0 | 4.8 | 9.1 | 36.8* | 98.9* | 88.0*
COc1cc(/C=C2/C(=O)CNC2=O)ccc1O | 2.8 | 0.3 | 16.1 | -0.3 | -26.5 | nt | nt
OC1CCC(Nc2ccn3nc(-c4cccc(Cl)c4)cc3n2)CC1 (stereo not given) | nt | 5.8 | -4.3 | nt | 33.6* | 60.5* | 42.4*
C[C@H](c1ccccc1)N1C[C@@H](COCc2ccccc2)Oc2cccc(Oc3ccc(C(C)(C)C)cc3)c2S1(=O)=O | nt | nt | 1.5 | nt | nt | nt | nt
O=C(CSc1nnc(-c2cnccn2)n1-c1ccccc1)c1ccc(F)cc1 | nt | nt | -2.2 | nt | nt | nt | nt
COc1ccc2c(C)cc(N3CCOCC3)nc2c1 | -2.1 | 6.9 | -13.2 | -2.6 | 12.0 | nt | nt
N#Cc1ccc(-c2ccc(OCC(O)CN3CCCCC3)cc2)cc1 (stereo not given) | -1.1 | 7.0 | 11.3 | 4.2 | 57.7* | 115.6* | 81.2*
CCOC(=O)[C@@]12CCCC3=C1N(CCC3)C(=O)[C@H]2CC(=O)NCCc1ccccc1OC | nt | nt | 6.1 | nt | nt | nt | nt
COC(=O)c1cc2c(c3c4ccccc4n(S(=O)(=O)c4cccc(C)c4)c13)C(=O)N(C)C2 | nt | nt | 3.4 | nt | nt | nt | nt
O=C1Nc2ccccc2N(O)N1c1cc(-c2ccccc2)[nH]n1 | -4.4 | -10.9 | -8.2 | -0.2 | 3.2 | nt | nt
CN1C(=S)SC(N(O)C(=O)Nc2ccccc2)C1(C)C (stereo not given) | -4.0 | -5.2 | -1.6 | 0.4 | 0.3 | nt | nt
O=C(NCc1ccco1)c1ccc2c(c1)N(Cc1ccccc1)CCS2 | 13.7 | 20.8 | -55.2 | -1.9 | 51.4* | 114.6* | 82.3*
Cc1ccc2nc(Cl)c(-c3ccccc3)cc2c1 | 13.3 | 10.3 | 3.7 | -8.3 | 0.5 | nt | nt
CC(C)OCCCn1c(=N)c(S(=O)(=O)c2ccccc2)cc2c(=O)n3ccccc3nc21 | 0.4 | 13.4 | 7.7 | 8.5 | 12.9 | nt | nt
CCCC(=O)Nc1ccc(Cl)c(-c2nc3ncccc3o2)c1 | 1.4 | -2.1 | 13.7 | 6.1 | 20.8 | nt | nt
Cc1sc2nc(COC(=O)CNC(=O)c3ccccc3Cl)[nH]c(=O)c2c1C | nt | nt | 18.9 | nt | nt | nt | nt
CC1(C)Cc2c(c(-c3ccco3)nc3sc4c(NCCN5CCOCC5)ncnc4c23)CO1 | -1.1 | 34.5* | -21.2 | 87.3 | 27.4* | 5.4 | -0.8
COc1ccc(CCn2c(N)c(C#N)c3nc4ccccc4nc32)cc1OC | 9.0 | 9.8 | 9.2 | -1.0 | 16.0 | nt | nt
NC(=NCCc1c[nH]c2ccccc12)NC(=O)OCc1ccccc1 | nt | nt | -1.2 | nt | nt | nt | nt
COc1ccccc1Nc1nnc(C)c(=O)[nH]1 | 0.4 | -4.1 | 7.7 | -4.8 | -3.1 | nt | nt
CC(=O)Oc1ccc(N(C(C)=O)S(=O)(=O)c2ccccc2)c2ccccc12 | nt | 2.7 | -4.6 | nt | -2.0 | nt | nt
SMILES | RecA splice inh | GDH-TPI counter-1 | CCHF vOTU inh | Mtb betalactam | FBA Mtb inh | Mtb FBA confirm | GDH-TPI counter-2 | others
CSc1ccccc1NC(=O)c1cnc2scc(C)n2c1=O | -0.1 | 28.2 | 17.1 | -2.2 | -1.5 | nt | nt
N#Cc1cc2ccccc2nc1N | nt | 25.6 | -61.8 | -8.1 | 75.0* | 65.2* | 48.5*
Cc1ccc2nc3c(cc(C(=O)NCCN4CCOCC4)c(=N)n3CCCN3CCOCC3)c(=O)n2c1 | -104.5 | 5.4 | nt | -4.6 | 78.3* | 61.3* | 42.3*
COC(=O)C1=C(C)N(Cc2cccc(C(F)(F)F)c2)C(=NCc2cc(OC)c(OC)c(OC)c2)NC1c1ccc(Cl)cc1 (stereo not given) | nt | nt | 6.5 | nt | nt | nt | nt
O=c1cc(CN2CC=C(c3ccccc3)CC2)c2c(ccc3ccccc32)o1 | 1.3 | 13.1 | -5.4 | -1.5 | 93.7* | 114.2* | 100.2*
COc1ccc(C(CCOC(=O)Oc2ccccc2)c2cc(OC)c(OC)c(OC)c2)cc1 (stereo not given) | nt | nt | 7.3 | nt | nt | nt | nt
NS(=O)(=O)c1ccc(CCNC(=O)c2cc(-c3ccco3)nc3ccccc23)cc1 | nt | 18.6 | 11.7 | 6.3 | 77.1* | 75.1* | 72.8*
O=S1(=O)c2ccc(Br)cc2OC[C@H](Cc2ccccc2)N1Cc1cn(Cc2ccc(F)cc2)nn1 | nt | nt | 5.8 | nt | nt | nt | nt
O=C(Cc1ccccc1)Nc1ccc(-c2nnc(-c3ccco3)o2)cc1 | 0.1 | 15.4 | -3.3 | 0.6 | 50.6* | + | 151.3*
COC(=O)[C@]12C[C@H](CC(=O)NCc3ccccc3)C(=O)N(Cc3ccc(Cl)cc3Cl)C1=C[C@H](COCc1ccccc1)O[C@@H]2C | nt | nt | 2.4 | nt | nt | nt | nt
COc1ccc(/C=N/n2cnc3c([nH]c4ccc(C)cc43)c2=O)cc1CN1CCCC1 | 2.3 | 6.9 | -11.2 | -5.2 | 0.8 | nt | nt
O=C(NCCCN1CCCC1)c1ccc2c(c1)N(Cc1ccccc1)CCS2 | -1.1 | 2.4 | -130.2 | -7.5 | 96.3* | 152.6* | 146.8*
CCc1c(C)c2ccc(OCC(=O)NCC3CCC(C(=O)O)CC3)cc2oc1=O (stereo not given) | -1.7 | 18.6 | -30.8 | -1.2 | 79.4* | 55.5* | 36.0*
COc1ccc(CC(=O)NCC2CCCCC2)cc1OC | -0.7 | 8.0 | -11.2 | -8.0 | 27.8* | -7.6 | -8.8
c1ccc(-c2nc3ccccc3nc2N2CCOCC2)cc1 | 0.5 | 14.6 | 5.9 | 2.7 | 15.3 | nt | nt
Cc1c(Nc2c3ccccc3nc3ccccc23)c(=O)n(-c2ccccc2)n1C | -46.0 | 6.4 | -114.0 | -0.9 | 108.8* | -2.1 | -0.6
Cn1c(=O)c2cc(S(=O)(=O)N3CCN(CCO)CC3)ccc2n(C)c1=O | nt | nt | -1.6 | nt | nt | nt | nt
O=C(COc1ccc2c(c1)oc(=O)c1ccccc12)NCC1CCC(C(=O)O)CC1 (stereo not given) | -0.1 | 18.6 | -35.5 | 0.6 | 33.9* | 89.9* | 53.9*
Cc1ccc(-c2nc3ccccc3nc2NN)cc1 | -3.2 | 9.2 | -12.1 | -8.4 | 31.5* | 14.2 | 8.8 | GDH-TPI dose=>10
Cc1ccc(NC(=O)CN(C)C(=O)C(c2ccccc2)c2ccccc2)cc1 | nt | 9.0 | 8.5 | -2.7 | 0.0 | nt | nt
Cc1cc(C)cc(NC(=S)N=Nc2c(O)n(C)c3ccc(S(=O)(=O)N4CCOCC4)cc23)c1 | -1.1 | 11.7 | 1.6 | 3.6 | 0.3 | nt | nt
